Compound activity from PubChem BioAssay.
Gal4-VP16 FLuc – VP16 counterscreen qHTS for inhibitors of ROR gamma transcriptional activity | Drosophila S2 Gal4-VP16 UAS-luciferase, luminescence, 20 h | Potency, µM (highest dose often 53.6 µM), most hits filed as inhibitors | 3.5% of 310,000 active | AID 2546, 2010;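 note: Gal4-VP16 expression switched on by copper sulfate through the metallothionein promoter; nearly all actives have a fitted effect of over 50% in size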
BRCA1 expr act – qHTS Assay to Identify Small Molecule Activators of BRCA1 Expression; MCF7-BRCA1-FFLuc reporter, luminescence, 48 h; response scale: scaled: vehicle 0%, 10 µM genistein 100%; Potency, µM (doses to about 46.1 µM), hits mostly activators; 1.1% of 380,000 active; AID 624202, 2012; note: nearly all actives have a fitted effect of over 80% in size
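Quantitative HTS in MCF7 cells stably reporting BRCA1 expression via firefly luciferase. Compound treatment lasts 48 h at 37 °C in phenol-red free MEM. Activation is expressed relative to genistein at 10 microM and DMSO.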
Giardia killer – Small Molecules that selectively kill Giardia lamblia: qHTS. Giardia lamblia trophozoite viability. activity change, % at 7.66 µM, hits read low. 0.15% of 340,000 active. AID 540267, 2011; in the data active = activity change below about -80%; inconclusive = between about -30% and that limit;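 note: parasites exposed to compound for two days anaerobically before the ATP read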
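Trophozoite viability was measured as ATP-dependent luminescence, read 15-30 min after reagent addition. Before that, parasites at 100 cells/well were exposed to compounds for 48 h, anaerobically, at 37 deg C.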
p53 reactivation – qHTS assay for re-activators of p53 using a Luc reporter; AID 504706, 2011; 0.063% of 320,000 active; Potency, µM (highest dose often 92.2 µM), actives largely listed as activators; H1299 p53-A138V BP100-luciferase reporter, luminescence, 24 h; note: nearly all actives have a fitted effect of over 45% in size
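H1299 (p53-null), stable ts p53-A138V + BP100-Luc; 1000 cells/well, Opti-MEM/10% FBS; cpd 4 pt, 1:5; 24 h, 37 deg C, 5% CO2; detection reagent 10 min RT; luminescence.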
RORgamma inh – qHTS for inhibitors of ROR gamma transcriptional activity; Drosophila S2 Gal4-RORgamma UAS-luciferase reporter, 20 h; Potency, µM (series often up to 53.6 µM), most hits filed as inhibitors; 5.4% of 310,000 active; note: nearly all actives have a fitted effect of over 60% in size
Target sequence (P51450 whole entry, looked up, the tested form may be a part): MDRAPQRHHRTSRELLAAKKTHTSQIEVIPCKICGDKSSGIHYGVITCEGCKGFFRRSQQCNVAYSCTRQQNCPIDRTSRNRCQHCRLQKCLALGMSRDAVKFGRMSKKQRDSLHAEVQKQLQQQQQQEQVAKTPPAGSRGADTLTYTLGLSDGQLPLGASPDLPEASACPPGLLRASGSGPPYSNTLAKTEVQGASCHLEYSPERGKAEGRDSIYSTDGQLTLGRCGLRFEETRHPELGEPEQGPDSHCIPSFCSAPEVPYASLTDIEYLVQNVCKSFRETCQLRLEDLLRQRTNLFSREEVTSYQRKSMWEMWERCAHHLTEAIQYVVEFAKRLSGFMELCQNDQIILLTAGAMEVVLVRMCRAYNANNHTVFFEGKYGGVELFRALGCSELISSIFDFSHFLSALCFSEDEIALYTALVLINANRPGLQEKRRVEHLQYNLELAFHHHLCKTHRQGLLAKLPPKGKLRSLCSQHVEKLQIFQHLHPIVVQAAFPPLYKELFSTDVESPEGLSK
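Stable Schneider cell line, Gal4 DNA-binding domain fused to ROR gamma, UAS-luciferase. Cmpd 1 hr RT → CuSO4 700 uM final → 20 hr RT → luciferase reagent 10 min → luminescence.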
ELG1 repair inh – qHTS screen for small molecules that inhibit ELG1-dependent DNA repair in human embryonic kidney (HEK293T) cells expressing luciferase-tagged ELG1 | HEK293T ELG1-luciferase reporter, luminescence, 16 h; DNA damage induced by 5-fluorouridine | Potency, µM (doses to about 46.1 µM), hits mostly inhibitors | 2.3% of 330,000 active; note: nearly all actives have a fitted effect of over 55% in size
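5-Fluorouridine DNA damage + compound/DMSO, 2,000 cells/well, 16 h, 37 °C/5% CO2. ONE-Glo, 30 min RT, luminescence. Readout = decrease in reporter signal.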
Numbers stand for hits; [ ] = dose if it differs, or a comment. Only some compounds are listed: those with a hit (about 7.6% of all), similar ones and a draw of the others. Unless noted, calls come from the whole dose curve; as a rule, active = well fitted curve in the direction sought with a large enough effect; inconclusive = small, poorly fitted or top-dose-only effect, or another doubt; inactive = no such curve, though single readings can be large; an effect the other way counts as inactive or inconclusive.

O=C(Nc1ccccc1N1CCOCC1)c1ccc([N+](=O)[O-])o1 was read as Gal4-VP16 FLuc inactive, BRCA1 expr act inactive, Giardia killer -92, p53 reactivation inactive, RORgamma inh inactive and ELG1 repair inh inactive.
Screening Cc1ccccc1-n1c2nc(=O)n(C)c(=O)c-2cc2ccccc21 returned Gal4-VP16 FLuc inactive, BRCA1 expr act inactive, Giardia killer inactive, p53 reactivation inactive, RORgamma inh inactive and ELG1 repair inh inactive.
For CC(C)CC(=O)Nc1nc2c(c(=O)[nH]1)CCCC2 the results were Gal4-VP16 FLuc inactive, BRCA1 expr act inactive, Giardia killer inactive, p53 reactivation inactive, RORgamma inh inactive and ELG1 repair inh inactive.
CC(C)(C)OC(=O)[C@H](Cc1ccccc1)NC(=O)c1nc[nH]c1C(=O)N1CCN(C(=O)OC(C)(C)C)CC1 was read as Gal4-VP16 FLuc inconclusive, BRCA1 expr act inactive, Giardia killer inactive, RORgamma inh 11.2µM and ELG1 repair inh inconclusive.
`CCN(CC(=O)Nc1ccccc1C(F)(F)F)C(=O)CN1C(=O)NC(C)(c2ccc3ccccc3c2)C1=O` (configuration not stated) gave BRCA1 expr act inactive and Giardia killer inactive.
`Cc1ccc(SCc2nc(-c3ccccc3)no2)cc1` gave Gal4-VP16 FLuc inactive, BRCA1 expr act inactive, Giardia killer inactive, p53 reactivation inconclusive, RORgamma inh inactive and ELG1 repair inh inactive.
Screening COc1cc(-n2c(=O)c3ccccc3n(Cc3cccc(C)c3)c2=O)cc(OC)c1OC returned Gal4-VP16 FLuc inactive[10 µM], BRCA1 expr act inactive, Giardia killer inactive, p53 reactivation inactive, RORgamma inh inactive and ELG1 repair inh inactive.
`O=C(NCCc1c[nH]c2ccccc12)c1ccc(Cl)cc1` gave Gal4-VP16 FLuc inactive, BRCA1 expr act 3.55µM, Giardia killer inactive, p53 reactivation inactive, RORgamma inh inactive and ELG1 repair inh inconclusive.
CCCCN(CCCC)C(=O)CSc1nnc(-c2cc(OC)c(OC)c(OC)c2)o1 was read as Gal4-VP16 FLuc inactive[0.365 µM], BRCA1 expr act inactive, Giardia killer inactive, p53 reactivation inactive, RORgamma inh inactive and ELG1 repair inh 10µM.
`O=C1COc2cc(O)ccc21` gave BRCA1 expr act inactive and Giardia killer inactive.
Screening O=C(CNC(=O)c1ccccc1)N/N=C/c1ccc([N+](=O)[O-])s1 returned Gal4-VP16 FLuc inactive, BRCA1 expr act inactive, Giardia killer inactive, p53 reactivation inactive, RORgamma inh inactive and ELG1 repair inh 6.51µM.
For COc1cc(CN2CCCCCC2)cc(Br)c1O the results were Gal4-VP16 FLuc inactive, BRCA1 expr act inactive, Giardia killer inactive, RORgamma inh inconclusive and ELG1 repair inh inactive.
`N/C(=N\c1nc2ccccc2o1)NC(=O)c1ccccc1F` gave Gal4-VP16 FLuc 7.94µM, BRCA1 expr act inactive, Giardia killer inactive, p53 reactivation inconclusive, RORgamma inh 2.51µM and ELG1 repair inh inconclusive.
Screening Cc1ccc(NC(=O)C(=O)NCCc2c[nH]c3ccccc23)c(C)c1 returned Gal4-VP16 FLuc inactive, BRCA1 expr act inactive, Giardia killer inactive, p53 reactivation inactive, RORgamma inh inactive and ELG1 repair inh inactive.
`CCC(C)[C@H](NC(=O)N1CC(=O)Nc2ccccc21)C(=O)N1CCC[C@@H]1C(=O)O` (some centres not stated) gave Gal4-VP16 FLuc inactive, BRCA1 expr act inactive, Giardia killer inactive, p53 reactivation inactive, RORgamma inh inactive and ELG1 repair inh inactive.
`O=C(Nc1nc(-c2cccs2)cs1)c1ccc(S(=O)(=O)N2CCCC2)cc1` gave Gal4-VP16 FLuc inactive, BRCA1 expr act inactive, Giardia killer inactive, p53 reactivation inactive, RORgamma inh inactive and ELG1 repair inh 16µM.
Cc1cccc(NC(=S)N/N=C2/CCCCc3ccccc32)c1 was read as Gal4-VP16 FLuc 6.3µM, BRCA1 expr act inactive, Giardia killer inactive, p53 reactivation inactive, RORgamma inh 2.8µM and ELG1 repair inh inactive.
For CCn1ccnc1CN(C)Cc1nc(-c2cccc(Cl)c2)no1 the results were Gal4-VP16 FLuc inactive, BRCA1 expr act inactive, Giardia killer inactive, p53 reactivation inactive, RORgamma inh 17.8µM and ELG1 repair inh inconclusive.
`NS(=O)(=O)c1ccc(CCNC(=O)c2ccccc2OCc2ccc(F)cc2)cc1` gave Gal4-VP16 FLuc inactive, BRCA1 expr act inactive, Giardia killer inactive, p53 reactivation inactive, RORgamma inh inactive and ELG1 repair inh inactive.
Screening CCOc1ccc(Nc2nc3c(c(=O)[nH]2)CCC3)cc1 returned Gal4-VP16 FLuc inactive, BRCA1 expr act inactive, Giardia killer inactive, p53 reactivation inactive, RORgamma inh inconclusive and ELG1 repair inh inactive.
`Clc1cccc(Nc2ncnc3c2cnn3-c2ccccc2)c1` gave Gal4-VP16 FLuc 22.4µM, BRCA1 expr act inactive, Giardia killer inactive, p53 reactivation inactive, RORgamma inh 10µM and ELG1 repair inh inactive.
For CC(NC(=O)CCNC(=O)c1ccc(Br)cc1)c1ccc(S(N)(=O)=O)cc1 (configuration not stated) the results were BRCA1 expr act inactive, Giardia killer inactive, p53 reactivation inactive and ELG1 repair inh inconclusive.
`O=C(Nc1ccc(CN2CCS(=O)(=O)CC2)cc1)c1ccc(Cl)cc1` gave Gal4-VP16 FLuc inactive, BRCA1 expr act inactive, Giardia killer inactive, p53 reactivation inactive, RORgamma inh inactive and ELG1 repair inh 10µM.
O=C(NCC1CCCO1)c1cccc(F)c1 (configuration not stated) was read as Gal4-VP16 FLuc inactive, BRCA1 expr act inactive, Giardia killer inactive, p53 reactivation inactive, RORgamma inh inactive and ELG1 repair inh inactive.
Screening CC(C)(C)C(=O)CSc1ncnc2sc3c(c12)CCC3 returned Gal4-VP16 FLuc inactive, BRCA1 expr act inactive, Giardia killer inactive, p53 reactivation inactive, RORgamma inh inactive and ELG1 repair inh inactive.
O=C(Nc1cc2c(cc1Cl)OCCCO2)c1ccc(F)cc1 was read as Gal4-VP16 FLuc inactive, BRCA1 expr act inconclusive, Giardia killer inactive, p53 reactivation inconclusive, RORgamma inh inactive and ELG1 repair inh inconclusive.
